From PubChem BioAssay AID588683 (Broad Institute, 2011) come the findings set out here.

Results with a measured potency or affinity are listed apart. Calls of active or inactive are those of the source. No rule for the calls is given here.

In the assay the target is Kelch-like ECH-associated protein 1 (Homo sapiens) + Nuclear factor erythroid 2-related factor 2 (Homo sapiens) (UniProt Q14145+Q16236). Put plainly: Keap1-Nrf2 protein-protein interaction inhibitors, dose response, biochemical, fluorescence polarization, cherry-picked samples (AID 588683).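 Also: Kelch domain of Keap1 binding a fluorescein-labelled 9mer Nrf2 peptide; more negative means stronger inhibition of peptide binding.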 To be noted: Keap1/Nrf2 peptide fluorescence polarization, plate reader; series mostly up to 26 µM. A general note: Polarisation of emitted light reports the rotation of a fluorescent probe.
Kelch-like ECH-associated protein 1 (Homo sapiens) + Nuclear factor erythroid 2-related factor 2 (Homo sapiens), sequence (Q14145 whole entry, looked up, the tested form may be a part): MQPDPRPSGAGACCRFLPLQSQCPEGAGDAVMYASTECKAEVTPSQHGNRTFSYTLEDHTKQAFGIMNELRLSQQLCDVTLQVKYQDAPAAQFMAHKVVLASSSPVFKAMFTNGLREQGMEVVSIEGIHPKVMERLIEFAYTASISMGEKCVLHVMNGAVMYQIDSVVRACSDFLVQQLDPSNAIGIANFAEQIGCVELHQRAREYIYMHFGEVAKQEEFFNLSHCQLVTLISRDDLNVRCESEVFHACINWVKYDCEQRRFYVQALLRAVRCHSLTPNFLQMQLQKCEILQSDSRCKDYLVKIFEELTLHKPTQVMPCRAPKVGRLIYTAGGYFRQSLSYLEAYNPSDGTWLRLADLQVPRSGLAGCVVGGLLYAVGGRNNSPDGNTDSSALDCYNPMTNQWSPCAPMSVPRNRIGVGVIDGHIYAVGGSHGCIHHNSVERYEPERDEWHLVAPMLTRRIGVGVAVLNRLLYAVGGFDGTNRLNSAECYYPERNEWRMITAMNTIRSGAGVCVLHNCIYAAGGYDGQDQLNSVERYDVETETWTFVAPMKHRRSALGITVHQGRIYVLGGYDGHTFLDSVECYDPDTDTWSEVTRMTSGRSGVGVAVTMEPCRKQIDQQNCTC
Kelch-like ECH-associated protein 1 (Homo sapiens) + Nuclear factor erythroid 2-related factor 2 (Homo sapiens), sequence (Q16236 whole entry, looked up, the tested form may be a part): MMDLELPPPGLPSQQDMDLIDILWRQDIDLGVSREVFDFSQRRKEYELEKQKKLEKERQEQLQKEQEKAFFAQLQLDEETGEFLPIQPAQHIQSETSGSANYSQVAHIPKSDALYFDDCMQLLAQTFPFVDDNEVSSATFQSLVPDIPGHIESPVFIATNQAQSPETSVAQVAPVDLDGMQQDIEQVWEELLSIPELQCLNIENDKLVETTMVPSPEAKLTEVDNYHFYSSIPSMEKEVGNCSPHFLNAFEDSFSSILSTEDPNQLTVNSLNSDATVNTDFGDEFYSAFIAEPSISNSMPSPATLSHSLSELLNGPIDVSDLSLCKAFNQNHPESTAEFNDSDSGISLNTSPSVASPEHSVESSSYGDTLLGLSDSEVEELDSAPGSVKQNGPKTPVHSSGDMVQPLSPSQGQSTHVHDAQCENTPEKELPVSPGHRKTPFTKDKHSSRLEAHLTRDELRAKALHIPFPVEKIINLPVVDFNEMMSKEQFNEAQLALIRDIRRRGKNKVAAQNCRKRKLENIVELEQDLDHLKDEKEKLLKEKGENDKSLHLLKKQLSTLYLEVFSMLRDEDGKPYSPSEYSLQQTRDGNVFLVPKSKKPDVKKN
On to `O=C(CN1C(=O)NC2(CCCC2)C1=O)Nc1ccc(C(F)(F)F)cc1`, for which the result was inactive.

With `COc1ccc(C(=O)c2ccsc2N)cc1`, the outcome was inactive.

Take `O=C1c2cccc3c(N4CCCCC4)ccc(c23)C(=O)N1c1ccccc1O`: the result was inactive.

In the case of `N#CCCN(CCC#N)C(=O)C1c2ccccc2Oc2ccccc21`, the result was inactive.

Consider `CCC(C)(C)n1nnnc1C(c1cc2ccc(OC)cc2[nH]c1=O)N1CCc2ccccc2C1` (stereo not drawn), for which the outcome was inactive.

Regarding `CCn1nnnc1SCC(=O)N(C)C1CCS(=O)(=O)C1` (stereo not drawn), the result was inactive.

On to `CCCCNC(=S)Nc1ccc(OC)nc1`, for which the result was inactive.

For the molecule `Oc1ccc2c(c1)OCC1(O)Cc3cc(O)c(O)cc3C21` (stereo not drawn), the outcome was inactive.

Turning to `O=C(O)c1cccc(-n2cccc2/C=C2/NC(=O)N(c3ccc(Cl)cc3)C2=O)c1`, the result was inactive.

Consider `O=S(=O)([O-])CCC[n+]1c(SCCCS(=O)(=O)O)sc2ccc(Cl)cc21`, for which the outcome was inactive.

For `CCOC(=O)c1ccc2ncc(C(=O)OCC)c(NCCN(C)C)c2c1`, the outcome was inactive.

For the molecule `Oc1[nH]c2ccccc2c1N=Nc1ccccc1`, the result was inactive.

With `CCOC(=O)C1=C(C)NC(C)=C(C(=O)OCC)C1c1ccc([N+](=O)[O-])s1`, the result was inactive.

`O=c1[nH]c(=S)[nH]c2c1C(c1ccc(Br)cc1)c1c([nH]c(=S)[nH]c1=O)O2`: the outcome was inactive.

Turning to `c1ccc(-n2ncc3c(NCC4CCCO4)ncnc32)cc1` (stereo not drawn), the result was inactive.

In the case of `CCCCC1OC23CCCCC2C(C#N)(C#N)C1(C#N)C(=N)O3` (stereo not drawn), the outcome was inactive.

Consider `CCCCC(CC)C(=O)Oc1ccc(O)c(C(C)(C)C)c1` (stereo not drawn), for which the result was inactive.

Regarding `COc1ccc(N=Nc2nc3ccc(Br)cc3n2C)cc1`, the result was inactive.

`CCCCCC(=O)N1CCCC1`: the outcome was inactive.

Regarding `COc1ccc(Nc2nc3ccccc3nc2-n2nc(C)cc2C)cc1`, the outcome was inactive.

As for `CC1OC2(C)OC(=N)C1(C#N)C(C#N)(C#N)C2c1ccccc1` (stereo not drawn), the outcome was inactive.

`O=C(COC(=O)c1cccnc1Cl)Nc1ccc(N2CCCCC2)cc1`: the result was inactive.

Regarding `CC(C)Cn1c(N)c(C(=O)CSc2nnc(-c3ccco3)n2C)c(=O)n(C)c1=O`, the outcome was inactive.

Turning to `CC(=O)Nc1ccc2c(c1)N(C(=O)CN(C)C)c1ccccc1CC2`, the result was inactive.

Turning to `COc1cc2c3nnc(-c4ccc(F)cc4)c-3cn(Cc3ccccc3F)c2cc1OC`, the result was inactive.

Consider `COC(=O)c1cc(C)nc2c1c(C)nn2-c1ccccc1`, for which the outcome was inactive.

For `CCCC1C2CN(C(C)C)CC=C2C(C#N)=C(N)C1(C#N)C#N` (stereo not drawn), the outcome was inactive.

Take `C=CCn1c(O)c(CN2CCOCC2)c(C)c(C#N)c1=O`: the result was inactive.

Consider `CCOC(=O)C(C)(C)N(Cc1ccccc1C)S(=O)(=O)c1ccc(Cl)c([N+](=O)[O-])c1`, for which the outcome was inactive.

Turning to `NC(=O)COc1ccc(NC(=O)CC23CC4CC(CC(C4)C2)C3)cc1`, the result was inactive.

Turning to `O=C(Nc1ccccn1)C1CCN(S(=O)(=O)c2ccc3c(c2)OCCO3)CC1`, the outcome was inactive.

For the molecule `COCCCNc1nc(N)c([N+](=O)[O-])c(Nc2cc(OC)ccc2OC)n1`, the outcome was inactive.

As for `O=C1NC(=O)/C(=C/c2ccccc2Cl)N1`, the outcome was inactive.

With `c1ccc(-c2cn3nc4c(nc3n2)CCCC4)cc1`, the outcome was inactive.

With `CC1=CC(=C2N=C(c3ccccc3)OC2=O)C=C(C)O1`, the result was inactive.

In the case of `O=C(NCc1cccc(F)c1)c1cccc2c1C(=O)c1ccc(N3CCCC3)cc1S2(=O)=O`, the result was inactive.

With `O=C(NNc1ncnc2sccc12)c1ccc(Cl)cc1`, the result was inactive.

For `CC1(C)CC(=O)C2=C(C1)OC(N)=C(C#N)[C@@H]2c1ccccc1[N+](=O)[O-]`, the result was inactive.
